PubChem BioAssay (NCATS)
Inconclusive results are not listed. A number with no mark means an inactive call. Calls of active or inactive are those of the source. The call rests on the fitted dose curve; in most records, active means well fitted inhibition curve with a large enough effect; inconclusive means small, poorly fitted or top-dose-only effect; inactive means flat fitted curve, though single readings scatter.

These molecules were tested against Glutathione peroxidase 1 (Homo sapiens) (UniProt P07203) (assay: Primary qHTS Assay for Inhibitors of Recombinant Selenoprotein Glutathione Peroxidase 1 (GPX1) (AID 1845191)). Conditions: recombinant GPX1, GR-coupled NADPH fluorescence, 15 min; series mostly up to 27.7 µM; activity, negative = inhibition: at the top concentration.
Glutathione peroxidase 1 (Homo sapiens), sequence (P07203 whole entry, looked up): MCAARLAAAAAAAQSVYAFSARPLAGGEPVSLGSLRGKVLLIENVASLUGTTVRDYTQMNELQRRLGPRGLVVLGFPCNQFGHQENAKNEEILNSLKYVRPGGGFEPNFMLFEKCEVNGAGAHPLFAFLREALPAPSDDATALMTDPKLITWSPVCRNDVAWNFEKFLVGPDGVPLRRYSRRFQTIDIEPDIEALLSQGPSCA
Outline: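 GR-coupled assay: compounds preincubated 30 min at room temperature with GPX1, then reaction started with CHP; final 10 nM GPX1, 1 mM GSH, 0.5 mM CHP, 0.5 mM NADPH, 100 nM GR, 0.01% BSA, pH 7.5 Tris buffer. NADPH fluorescence (340/450 nm) read at 0 and 15 min.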
Further: nearly all actives have a fitted effect of over 65% in size.
On the % scale 0 is the no-effect control and ±100 the full control effect.

Row | SMILES | activity, negative = inhibition | outcome
1 | Cn1c2ccc(NC(=O)c3ccccc3)cc2c(=O)n2nc(C(=O)O)cc12 | 1.11% | –
2 | C=C[C@@]1(C)CCC2=C([C@H]1OC(C)=O)[C@H](OC(C)=O)CC1[C@](C)(C(=O)OC)CC[C@H](OC(C)=O)[C@]21C (stereo partly specified) | – | inactive
3 | CC1=C2C3OC(=O)C(C)C3(O)CCC2(C)CCC1 (stereo unspecified) | -6.92% [at 48.8 µM] | –
4 | CC(C)(O)C1OC1C1=CC(=O)C2(C)OC2C1O (stereo unspecified) | – | inactive [at 48.8 µM]
5 | C=C1CCC2C(C)(C)CC(=O)CC2(C)C1CCC(C)CCO (stereo unspecified) | 2.32% [at 48.8 µM] | –
6 | CC[C@@H]1[C@H]2CCCCN3C(=O)C[C@H]([C@@H]4[C@H]1OC(=O)[C@H]4C)[C@@H]23 | -9.48% [at 48.8 µM] | –
7 | C=C1CCC2(C(=O)OC3OC(CO)C(O)C(O)C3O)CCC3(C)C(=CCC4C5(C)CCC(OC6OC(CO)C(OC7OC(C)C(O)C(O)C7O)C(OC7OCC(O)C(O)C7O)C6O)C(C)(C)C5CCC43C)C2C1 (stereo unspecified) | -17% [at 15.3 µM] | –
8 | C[C@@H]1C[C@@H](O)[C@@]23CO[C@]2(CO)C[C@@H](O)CC3[C@@]12CC(c1ccoc1)OC2=O (stereo partly specified) | – | inactive
9 | COc1cc(/C=C/C(=O)O[C@H]2[C@H](O)[C@@H](CO)O[C@@]2(CO)O[C@H]2O[C@H](CO)[C@@H](O)[C@H](O)[C@H]2O)cc(OC)c1O | -9.6% | –
10 | C=C1Cc2c(Cl)cc3[nH]c4c5c3c2[C@@]2(O)[C@@H]1C[C@@H]2C(C)(C)O[C@H]5C1CC[C@@]2(O)[C@@]35O[C@@H]3[C@H]3OC(C)(C)[C@H]3O[C@H]5CC[C@]2(C)[C@@]41C (stereo partly specified) | -20.2% [at 15.3 µM] | –
11 | C=CCc1cc(OC)c(OC(C)C(O)c2ccc(O)c(OC)c2)c(OC)c1 (stereo unspecified) | -23.9% | –
12 | COc1cc(C[C@@]2(O)CO[C@@H](c3ccc(O[C@@H]4O[C@H](CO)[C@@H](O)[C@H](O)[C@H]4O)c(OC)c3)[C@H]2CO)ccc1O | – | inactive
13 | O=C(OCC1=C[C@@H](O)[C@@H]2C=CO[C@@H](O[C@@H]3O[C@H](CO)[C@@H](O)[C@H](O)[C@H]3O)[C@H]12)c1ccc(O)cc1 | 1.45% | –
14 | COc1cc(CC2COC(c3ccc(OC4OC(CO)C(O)C(O)C4O)c(OC)c3)C2CO)ccc1O (stereo unspecified) | – | inactive
15 | C=CC(C)(CC/C=C(\C)C(=O)OC)OC1OC(COC(=O)CC(C)(O)CC(=O)O)C(O)C(O)C1O (stereo unspecified) | – | inactive
16 | COC(=O)C1=COC(OC2OC(CO)C(O)C(O)C2O)C2C(C)C(OC(C)=O)C(OC(=O)c3ccccc3)C12 (stereo unspecified) | -10.5% | –
17 | C=C1CCC2C(C)(C)CCC[C@]2(C)[C@H]1CC/C(C)=C/C(=O)O (stereo partly specified) | – | inactive [at 48.8 µM]
18 | CCNC(=O)C1CC(F)(c2ccc(CN3CCCC3)c(F)c2)C1 (stereo unspecified) | – | inactive [at 48.8 µM]
19 | COc1ccc(-c2ccn(CC[C@](C)(C(=O)NO)S(C)(=O)=O)c(=O)c2)c(F)c1 | – | inactive [at 48.8 µM]
20 | CCC(=O)N1CCc2cc(OC)c(O)cc2C1 | -16.2% [at 48.8 µM] | –
21 | COc1cc(O[C@@H]2O[C@H](CO[C@H]3OC[C@](O)(CO)[C@H]3O)[C@@H](O)[C@H](O)[C@H]2O)cc(OC)c1O | -12.1% | –
22 | C/C=C(\C)C(=O)OCC1OC(OCC2OC(OC3(CO)OC(CO)C(O)C3O)C(O)C(O)C2O)C(O)C(O)C1O (stereo unspecified) | -8.87% [at 15.3 µM] | –
23 | O=C(/C=C/c1ccc(O)cc1)O[C@@H]1C[C@@](O)(C(=O)O)C[C@@H](O)[C@@H]1O | 0.13% | –
24 | COc1cc([C@@H](O[C@@H]2O[C@H](CO)[C@@H](O)[C@H](O)[C@H]2O)[C@@H]2CO[C@H](c3ccc(O)c(OC)c3)[C@H]2CO)ccc1O | -10.5% | –
25 | COc1cc(O)cc(C)c1C(=O)OC1C(CO)OC(n2ccc(=O)[nH]c2=O)C1OC(C)=O (stereo unspecified) | – | inactive

The molecules below were run against Phospholipid hydroperoxide glutathione peroxidase GPX4 (Homo sapiens) (UniProt P36969) (assay: Primary qHTS Assay for Inhibitors of Recombinant Selenoprotein Glutathione Peroxidase 4 (GPX4) (AID 1845192)). Conditions: recombinant GPX4, GR-coupled NADPH fluorescence, 15 min; series mostly up to 27.8 µM; activity change, negative = inhibition: at the top concentration.
Phospholipid hydroperoxide glutathione peroxidase GPX4 (Homo sapiens), sequence (P36969 whole entry, looked up): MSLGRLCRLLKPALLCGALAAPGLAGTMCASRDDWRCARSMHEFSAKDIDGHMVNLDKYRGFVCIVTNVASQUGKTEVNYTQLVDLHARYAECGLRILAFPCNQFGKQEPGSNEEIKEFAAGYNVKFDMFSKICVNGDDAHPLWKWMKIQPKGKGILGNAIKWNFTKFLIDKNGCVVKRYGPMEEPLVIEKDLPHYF
Outline: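 GR-coupled assay: recombinant GPX4 preincubated 30 min with compound at room temperature; final 200 nM GPX4, 1 mM GSH, 0.5 mM cumene hydroperoxide, 0.5 mM NADPH, 100 nM GR, 0.01% BSA, pH 7.5 Tris. NADPH fluorescence (340/450 nm) read at 0 and 15 min.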

Row | SMILES | outcome | activity change, negative = inhibition
26 | COC1OC(OC)C(O)(CCC2(C)C(C)CCC3(C)C2CC(O)C(O)C32CO2)C1O (stereo unspecified) | inactive | –
27 | CC(=O)O[C@@H]1C[C@@H](C)[C@](O)(CCC2=CC(=O)OC2)[C@@]2(C)CCCC(C)(C)C12 (stereo partly specified) | – | -16.7%
28 | COC(=O)c1cc(OC)cc(OC)c1C(=O)c1c(OC)cc2c(c1O)C1CCC(O)C(C)(O2)O1 (stereo unspecified) | – | -8.02%
29 | COc1cc(O)c2c(c1)C1(OC2=O)C(C)=CC(=O)C1O (stereo unspecified) | – | -12.2% [at 50 µM]
30 | CC(O)/C=C/C1(O)C(C)C(O)C(O[C@@H]2O[C@H](CO)[C@@H](O)[C@H](O)[C@H]2O)CC1(C)C (stereo partly specified) | – | -15.5%
31 | C/C(CO)=C1/CCC23COC(C2)C(O)(C(=O)O)CCC13 (stereo unspecified) | – | -6.49% [at 50 µM]
